An excerpt weighted towards active compounds, which were near 1.2% of everything screened.
TLR4-MyD88 BLA – inhibitors of human TLR4-MyD88 binding. O00206+Q99836. HeLa CL3-4 TLR4/MyD88 BLA complementation, FRET ratio. inhibition, % at 8.4 µM. 0.18% of 200,000 active. AID 861; in the data active means inhibition above about 25%;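 further: 0% = vehicle and 100% = reference inhibitor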
NOD2 RIPK2 PPI – inhibitors of human NOD2-RIPK2 interaction | CHO BLA complementation NOD2-RIPK2, CCF4 ratio | inhibition, % at 4.98 µM | 0.38% of 360,000 active | AID 624267; in the data active means inhibition above about 21%;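 further: 0% = vehicle only and 100% = reference blocker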
TLR9-MyD88 block – inhibitors of human TLR9-MyD88 binding; CHO BLA complementation TLR9-MyD88, CCF4 FRET ratio; inhibition, % at 4.98 µM; 0.21% of 340,000 active;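 active means inhibition above the mean over all tested compounds plus 3 SD, cut at about 21% in these data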;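 further: 0% = DMSO only wells and 100% = clavulanate BLA inhibitor control wells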
ABHD5-PLIN5 inh – inhibitors of human ABHD5-perilipin-5 interaction; inhibition, % at 4 µM; Q00G26+Q8WTS1; 0.78% of 360,000 active; Split G. princeps luciferase complementation, luminescence, 4 h;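 active means inhibition above the mean inhibition across every tested compound plus 3 SD, cut at about 22% in these data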;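 further: 0% = DMSO only wells and the 100% control is not disclosed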
ABHD5-PLIN5 conf – confirmation of human ABHD5-PLIN5 interaction inhibitors | inhibition, % at 4 µM | biochemical ABHD5-PLIN5 interaction, luminescence | 67% of 2,200 active | shares compounds with ABHD5-PLIN5 inh; in the data active means inhibition above about 23%;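 further: 0% = DMSO vehicle wells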
HNF4 counter – HNF4 split-luciferase signal hit, counter-screen; shares compounds with ABHD5-PLIN5 inh; HNF4 dimerization, luminescence, biochemical; inhibition, % at 4 µM; 77% of 2,200 active; AID 651674;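 active means mean inhibition across replicate wells exceeding the computed hit threshold, cut at about 13% in these data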;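 further: light from luciferase halves that rejoin when HNF4 fusion proteins dimerize; 0% = DMSO only wells and the 100% control is not given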
The depositor's hits bear a star; x = no result shown.

SMILES	TLR4-MyD88 BLA	NOD2 RIPK2 PPI	TLR9-MyD88 block	ABHD5-PLIN5 inh	ABHD5-PLIN5 conf	HNF4 counter
COc1ccccc1N1CCN(Cc2cc(Br)c(O)c3ncccc23)CC1	13.3	-13.8	4.5	25.1*	14.1	13.8*
COc1ccc(-n2c(=O)cc(N3CCOCC3)[nH]c2=O)cc1	-5.4	8.2	2.4	6.5	x	x
O=C(C[n+]1ccc2ccccc2c1)c1ccc2ccc3ccccc3c2c1	x	-8.6	x	27.8*	9.7	3.8
COc1ccc(CNC(=O)c2ccc(NC(=O)C3=CSCCO3)cc2)cc1	x	5.8	-2.4	4.6	x	x
O=C1C=CC2=C3c4cc(O)c(O)cc4CC3(O)COC2=C1O (stereo not drawn)	x	-7.5	-6.2	27.7*	64.2*	32.6*
COc1cc(C(=O)/C=C/c2cccnc2)c([N+](=O)[O-])cc1OC	x	15.7	-0.2	47.2*	73.6*	71.6*
CN1CCCC1CCOC(C)(c1ccccc1)c1ccc(Cl)cc1 (stereo not drawn)	x	10.2	2.6	24.6*	32.9*	17.4*
CC(C)(C)OC(=O)NCCc1nnc(S(=O)(=O)Cc2ccc(Cl)cc2Cl)o1	2.2	1.9	-4.7	25.7*	39.1*	73.6*
Cc1ccc(/C=C/C(=O)Nc2ccc(S(N)(=O)=O)cc2)o1	9.5	-5.4	-2.2	35.7*	63.7*	80.6*
CCOc1cc(N)c(Cl)cc1C(=O)NCC1CN(Cc2ccc(F)cc2)CCO1 (stereo not drawn)	x	2.0	1.0	70.8*	77.9*	32.5*
CN(CC(=O)Nc1ncn[nH]1)S(=O)(=O)c1cc(Cl)ccc1Cl	x	-4.8	-15.0	6.1	x	x
CC(=O)c1ccc(N2CCN(S(=O)(=O)c3cn(C)c(C)n3)CC2)cc1	x	5.3	-9.1	-2.5	x	x
N#C/C(=C/c1cccc(O)c1)C(=O)NCc1ccc(Cl)cc1	x	8.8	-6.4	23.7*	63.9*	55.1*
COc1ccc(C2NCCc3c2[nH]c2ccccc32)cc1COc1ccc(F)cc1 (stereo not drawn)	8.5	12.3	0.8	29.3*	15.6	18.4*
CN(C)CCNC(=O)c1ccc2nc([C@@H]3O[C@H](CO)[C@H](O)[C@H](O)[C@H]3O)[nH]c2c1	x	3.7	x	0.2	x	x
Cc1ccc(-n2sc3ccccc3c2=O)cc1	8.3	15.2	5.3	30.9*	10.1	114.3*
O=C(NCc1ccccc1)C(c1ccncc1)n1c(=O)c(-c2ccccc2)nc2ccccc21 (stereo not drawn)	x	-4.6	x	0.4	x	x
CC(C)(C)NC(=O)C(c1ccc(C(F)(F)F)cc1)n1c(=O)c(-c2ccccc2)nc2ccccc21 (stereo not drawn)	x	-1.2	x	-12.8	x	x
COc1ccc(/C=C2\CCC(C3CCCC3)C2=O)cc1 (stereo not drawn)	x	-11.3	5.3	-0.1	x	x
Cc1nnnn1/C(=C\c1ccccc1)C(=O)OCC(=O)Nc1ccc(Cl)cc1F	x	14.3	7.3	68.5*	91.8*	84.9*
Cc1ccccc1N=C1NC(=O)/C(=C/c2cccn2-c2cccc(C(=O)O)c2)S1	-20.4	x	x	x	x	x
CC(C)OC(=O)CN1C(=O)S/C(=C/c2ccc(N3CCCCC3)o2)C1=O	1.9	8.6	-2.7	34.2*	60.7*	101.6*
O=Cc1cn(-c2ccccc2)nc1-c1ccccc1	x	2.1	0.0	3.1	x	x
Cc1nc2ccc(NC(=O)c3cccc(C(F)(F)F)c3)cc2o1	0.6	-20.1	-4.5	-1.4	x	x
COc1cc2c(cc1OC)C(=O)C(c1ccc3c(c1)OCO3)CC2 (stereo not drawn)	x	-19.5	1.1	1.9	x	x
SMILES	TLR4-MyD88 BLA	NOD2 RIPK2 PPI	TLR9-MyD88 block	ABHD5-PLIN5 inh	ABHD5-PLIN5 conf	HNF4 counter
O=C1/C(=C\c2cccc(O)c2O)SC(=S)N1Cc1ccccc1	x	10.2	5.8	-10.4	x	x
O=C(O)c1cccc(NC2=C(Cl)C(=O)c3ccccc3C2=O)c1	-4.6	2.2	-6.4	37.9*	38.1*	23.9*
CC(C)(C)CNC(=O)c1cccc2c1C(=O)c1ccc(-c3cc4ccccc4o3)cc1S2(=O)=O	x	-12.4	4.7	-5.2	x	x
O=C(CCl)Nc1nc(-c2ccco2)c(-c2ccco2)s1	-6.3	2.7	-4.2	37.2*	36.0*	53.7*
COc1ccc(C(CC(=O)c2ccc(C)cc2)Sc2ccccc2N)cc1 (stereo not drawn)	x	7.3	-9.2	-4.3	x	x
CN1/C(=C\C(=O)c2cccnc2)C(C)(C)c2ccccc21	14.7	-3.7	6.8	-3.1	x	x
